Rows were chosen to be rich in hits. Some 3.9% of all compounds tested hit in one or more screens of this group.
CCHFV vOTU inh = CCHFV vOTU protease inhibitors, primary screen, biochemical, Pep-AMC substrate, fluorescence | Crimean-Congo hemorrhagic fever virus L polyprotein viral ovarian tumor (vOTU) protease … | 370,000 tested, 0.55% active | inhibition, % at 11.5 µM; in the data active means inhibition above about 30%; further: 0% = vehicle wells with enzyme and 100% = no enzyme wells
BoNT-A LC inh2 = BoNT/A light chain protease inhibitors, primary screen, biochemical, flow cytometry, MLPCN library | Botulinum neurotoxin type A light chain protease (Clostridium botulinum A str. ATCC 3502) | inhibition, % at 10 µM | multiplex microsphere protease substrate cleavage | 360,000 tested, 0.17% active; further: plate controls were buffer without enzyme for full effect and enzyme alone for no effect
BoNT F protease = BoNT/F light chain protease inhibitors, primary screen, biochemical, flow cytometry, MLPCN library; Botulinum neurotoxin type F light chain protease (Clostridium botulinum); Multiplex microsphere protease cleavage assay; inhibition, % at 10 µM; 360,000 tested, 0.22% active; in the data active means inhibition above about 35%, passing the limit was not always enough; inconclusive means no clear call, values can overlap the other calls; further: plate controls were buffer without enzyme for full effect and enzyme alone for no effect
Anthrax LF prot = Bacillus anthracis LF protease inhibitors, primary screen, biochemical, multiplex microsphere, MLPCN library. AID 588501, 2011. inhibition, % at 10 µM. multiplex microsphere protease cleavage assay. 360,000 tested, 0.12% active; further: plate controls were buffer without enzyme for full effect and enzyme alone for no effect
Target sequence (P15917 whole entry, looked up): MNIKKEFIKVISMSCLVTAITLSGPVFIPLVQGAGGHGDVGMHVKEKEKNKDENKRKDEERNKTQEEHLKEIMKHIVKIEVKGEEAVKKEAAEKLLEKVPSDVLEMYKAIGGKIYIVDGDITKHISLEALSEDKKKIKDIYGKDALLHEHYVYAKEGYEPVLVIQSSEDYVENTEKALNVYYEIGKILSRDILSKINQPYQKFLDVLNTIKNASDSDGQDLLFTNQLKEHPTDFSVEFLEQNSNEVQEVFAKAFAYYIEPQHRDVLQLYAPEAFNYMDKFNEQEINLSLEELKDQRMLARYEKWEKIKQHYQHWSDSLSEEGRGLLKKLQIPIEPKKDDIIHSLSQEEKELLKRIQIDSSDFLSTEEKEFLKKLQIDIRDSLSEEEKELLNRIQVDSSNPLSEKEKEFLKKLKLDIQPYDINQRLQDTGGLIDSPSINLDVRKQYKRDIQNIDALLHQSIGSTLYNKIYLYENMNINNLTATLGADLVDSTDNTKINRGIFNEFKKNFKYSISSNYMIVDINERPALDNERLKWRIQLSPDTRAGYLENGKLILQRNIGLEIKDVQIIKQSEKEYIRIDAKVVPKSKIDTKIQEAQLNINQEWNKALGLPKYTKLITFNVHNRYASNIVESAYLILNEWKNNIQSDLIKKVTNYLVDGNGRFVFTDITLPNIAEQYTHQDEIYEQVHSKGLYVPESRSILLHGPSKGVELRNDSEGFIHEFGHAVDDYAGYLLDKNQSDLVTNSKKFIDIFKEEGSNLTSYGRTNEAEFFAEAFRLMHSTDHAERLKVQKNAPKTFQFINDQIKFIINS
3CLpro inhibitor = SARS-CoV 3CLpro protease inhibitors, primary screen, biochemical, quenched FRET; Replicase polyprotein 1ab (Severe acute respiratory syndrome coronavirus), P0C6X7; recombinant SARS-CoV 3CLpro, quenched FRET peptide cleavage; inhibition, % at 6 µM; 290,000 tested, 0.14% active; AID 1706, 2009; in the data active means inhibition above about 12%
Autofluor counter = compound fluorescence in toxin protease inhibitor counterscreen | compound autofluorescence counterscreen, microsphere flow cytometry; stronger effect = higher value | fluorescence intensity (concentration not given with the values) | 360,000 tested, 3.1% active; in the data active means fluorescence intensity above about 16000; inconclusive means no clear call, values can overlap the other calls
* = called active by the depositor; ? = inconclusive; nt = no result given; ! = not confirmed by another sample. Unless noted, no stated cut-off is given here; in the data, active means inhibition above about 30%; inconclusive means no clear call, values can overlap the other calls; inactive means below that.

SMILES	CCHFV vOTU inh	BoNT-A LC inh2	BoNT F protease	Anthrax LF prot	3CLpro inhibitor	Autofluor counter
CCOC(=O)C1=C(N)n2c(s/c(=C/c3ccco3)c2=O)=C(C(=O)OC)C1c1ccco1 (centres undefined)	7.3	?	0.1	0.5	-1.2	20070*
CCC(=O)Nc1ccc(C(=O)CSc2nnc(-c3ccc(O)cc3)n2CC2CCCO2)cc1OC (centres undefined)	16.0	2.2	1.6	-2.6	-0.1	20195*
COC(=O)[C@]12C[C@H](CC(=O)NCCc3ccccc3OC)C(=O)N(Cc3ccco3)C1=C[C@H](C(C)(C)C)O[C@@H]2C	22.8	nt	nt	nt	nt	nt
N/C(=N\OC(=O)c1ccc(Br)cc1)c1ccccc1	3.2	-5.2	-5.0	-1.9	2.8	25293*
CN(C(=O)COc1ccccc1)c1nc(-c2ccc(F)cc2)cs1	-18.9	-0.1	0.7	-0.6	1.8	2665
C[C@H]1CCCC(=O)N[C@@H](c2ccccc2)[C@@H](C)CCCC(=O)N[C@H]1c1ccccc1	-6.2	nt	nt	nt	nt	nt
Cc1ccc(C(=O)C(OC(=O)COc2ccccc2C)c2ccccc2)cc1 (centres undefined)	1.5	-1.3	-7.0	-6.0	-1.5	17155*
CCC(=O)Nc1ccccc1C(=O)NC1CCCCC1	6.8	1.8	3.4	-0.3	0.7	21479*
CN1CC(c2ccc(Cl)c(Cl)c2)[C@@]2(COc3ccccc3C2=O)[C@@]12C(=O)Nc1ccccc12 (some centres undefined)	-4.5	-1.2	-3.7	-1.9	-4.6	20876*
CC(=O)Nc1cccc(C(=O)/C=C/c2ccco2)c1	3.1	?	-1.1	-5.8	-0.2	22380*
CC(C)(C)OC(=O)N[C@@H](Cc1ccccc1)c1nnc(SCC(=O)c2ccc(Cl)cc2)o1	5.5	2.9	1.6	-1.9	-0.2	19238*
CC(c1ccccc1)N1C(=O)c2cccnc2C1=O (centres undefined)	-4.3	1.8	?	0.8	-1.0	3691
CCN(CC(=O)Nc1ccc2c(c1)OCCO2)Cc1cc(=O)oc2c(C)c(C)ccc12	11.6	?	9.4	-1.9	1.1	20523*
O=C(Nc1ccc(C(F)(F)F)cc1)OC1CCC12CCCCC2 (centres undefined)	13.8	nt	nt	nt	nt	nt
Cc1ccc(CN2CCCCC(NC(=O)Nc3ccccc3)C2=O)cc1 (centres undefined)	3.0	nt	nt	nt	nt	nt
CCOC(=O)COc1ccc(S(=O)(=O)Nc2cccc(SC)c2)cc1	-0.9	-2.6	-4.7	-0.4	-3.1	21447*
COc1ccc(C(=O)NC(=S)NCc2ccccc2)cc1OC	7.1	-1.1	-4.7	-4.6	2.6	4884
COC(=O)C[C@@H]1CC[C@H]2[C@@H](COc3ccc(NC(=O)Nc4ccccc4Cl)cc3C(=O)N2C)O1	-2.7	nt	nt	nt	nt	nt
COc1cc(CC(=O)Nc2ccc(S(=O)(=O)N(C)C)cc2)cc(OC)c1OC	-0.2	-0.3	2.9	0.2	-2.3	23513*
CCOC(=O)N1CCC(=NNS(=O)(=O)c2cccc([N+](=O)[O-])c2)CC1	-8.8	-7.5	-8.3	-1.7	-2.6	22772*
COc1ccc(C(C(=O)NC2CCCC2)N(C(=O)c2snc(-c3ccc(F)cc3)c2N)c2ccccc2)cc1 (centres undefined)	-5.3	-0.9	0.1	-0.9	6.1	20660*
Cc1cccc(-c2cccc3c4c([nH]c23)[C@@H]2C[C@H](N(C)C(=O)Nc3ccccc3C)[C@H]([C@H](C)O)CN2CC4)c1	-2.3	nt	nt	nt	nt	nt
CCOc1ccc(/C=C/c2[nH]c(=O)[nH]c(=O)c2[N+](=O)[O-])cc1	5.9	-3.0	-11.4	2.7	-7.7	3812
CN1CCCCC(NC(=O)c2cccs2)C1=O (centres undefined)	-5.1	nt	nt	nt	nt	nt
O=C(c1cccc(Cl)c1Cl)N1CCN(c2ccccn2)CC1	-0.1	?	-0.6	-1.8	-1.2	16331*
SMILES	CCHFV vOTU inh	BoNT-A LC inh2	BoNT F protease	Anthrax LF prot	3CLpro inhibitor	Autofluor counter
c1ccc2c(c1)oc1c(NCC3CCCO3)ncnc12 (centres undefined)	-3.8	0.1	2.4	0.5	-5.3	23180*
COc1ccc(-n2c(C)nn(C)c2=O)c(OC)c1	-2.4	?	2.9	-7.9	0.1	18468*
CCOc1ccc(-n2c(SCC(=O)Nc3ccc(S(=O)(=O)Nc4cc(C)nc(C)n4)cc3)nnc2-c2cccc(C)c2)cc1	5.6	nt	nt	nt	nt	nt
Cc1[nH]nc2c1C(c1cccc(C(F)(F)F)c1)N(Cc1ccccc1)C2=O (centres undefined)	16.9	nt	nt	nt	nt	nt
Cc1nn(-c2ccccc2)c(N2CCCC2)c1/C=N/O	nt	-6.1	-5.8	0.9	-0.8	24403*
Cc1ccc(S(=O)(=O)N(CCc2ccccc2)CC(=O)N2CCOCC2)cc1	-6.7	nt	nt	nt	nt	nt
COc1ccccc1NC(=O)Nc1c(C)n(C)n(-c2ccccc2)c1=O	2.6	?	2.4	-5.2	-2.6	21129*
CCCS(=O)(=O)N1CCN(C(=O)COc2ccc(-c3ccccc3)cc2)CC1	-7.9	-0.8	-3.1	-1.4	0.2	6407
Cc1cc(Nc2c(C)n(C)n(-c3ccccc3)c2=O)n2c(nc3ccccc32)c1C#N	15.9	0.3	9.5	3.1	-3.1	9784
CN(C)CCNC(=O)C1CCCNC1=O (centres undefined)	-0.1	?	-3.3	0.0	0.2	22891*
COC(=O)C1CN(Cc2ccc(F)cc2)CCS(=O)(=O)N1Cc1cn(CCOC(C)=O)nn1 (centres undefined)	-5.7	nt	nt	nt	nt	nt
COC(=O)[C@]12C[C@H](CC(=O)NCCc3ccccc3OC)C(=O)N(CCc3ccc(OC)c(OC)c3)C1=C[C@H](C1CCCC1)O[C@@H]2C	15.0	nt	nt	nt	nt	nt
O=c1c2cnn(-c3ccccc3)c2nc(-c2ccco2)n1-c1ccccc1	4.2	-1.2	-1.0	-0.2	-0.3	22323*
O=C(Nc1cc(C(=O)N2CCCC2)ccc1N1CCCC1)C1CC1	8.9	?	-2.9	-1.4	0.7	22662*
O=c1cc(O)nc(SCc2ccccc2)n1-c1ccccc1	-1.4	-2.2	-3.5	-3.8	4.3	24058*!
O=C(c1ccc(-c2ccc(Cl)cc2)o1)N1CCN(c2ccc([N+](=O)[O-])cc2Cl)CC1	-10.5	4.8	-0.2	1.6	-2.9	21861*
COCn1c(-c2ccc(OC)c(OC)c2)nc2ccccc21	-2.5	0.4	-2.7	-14.6	1.6	9407
O=S(=O)(c1ccc(F)c(F)c1)N1CCN(Cc2ccc3c(c2)OCO3)CC1	5.1	-0.1	-2.6	-3.3	4.0	3597
O=C/C(=C\Nc1ccccn1)c1nc2ccccc2o1	-5.4	?	-6.2	-1.0	3.5	17474*
Cc1ccc(S(=O)(=O)N2CCC(C(=O)N3CCC[C@H]3C(=O)NCc3ccccc3)CC2)cc1	-7.2	-4.8	-5.6	-0.1	-8.1	21009*
CCOC(=O)N1CCN(C(=O)Nc2cccc(Cl)c2)CC1	-13.3	3.8	4.0	-1.9	6.8	19827*
CCCCCCCCN1C(=O)[C@@H](CC(=O)NCc2ccccc2)C[C@@]2(C(=O)OC)C1=C[C@H](C1CCCC1)O[C@@H]2C	16.3	nt	nt	nt	nt	nt
Cn1c(=O)oc2cc(S(=O)(=O)NCCC(=O)NC3CCCc4ccccc43)ccc21 (centres undefined)	-3.7	-1.0	-1.6	-2.8	-1.0	20326*
O=C(CNC(=O)c1ccco1)OCc1c(F)cccc1Cl	-6.8	?	4.1	-1.5	-3.1	20975*
CC(C)Oc1ccc(S(=O)(=O)N2CCCCCC2)c2ccccc12	7.9	nt	nt	nt	nt	nt
